About 79,000 compounds went through this panel and 15% of them were active in at least one assay; those are over-represented in the sample as a whole. Cut-off read from the data, not from the text of the source: active = growth inhibition above about 70%; inactive = the rest.
Legend:
[1] = NCI Yeast Anticancer Drug Screen. Data for the rad50 strain (AID 155);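 note: 0% = growth of vehicle-only cultures of the same strain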; conditions: S. cerevisiae rad50 strain growth inhibition; at 50.0 µM; hits give high values
Summary of the method: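 Relative growth inhibition (compound vs vehicle) was measured in yeast with a defined repair-gene alteration.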

[2] = NCI Yeast Anticancer Drug Screen. Data for the mec2-1 strain (AID 157); conditions: S. cerevisiae mec2-1 strain, at 50.0 µM, hits give high values
Summary of the method: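 Vehicle-treated cultures served as reference for growth inhibition of compound-exposed mec2-1 yeast.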

[3] = NCI Yeast Anticancer Drug Screen. Data for the sgs1 mgt1 strain (AID 161);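 note: 0% = growth of cultures given vehicle only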; conditions: S. cerevisiae sgs1 mgt1 strain, at 50.0 µM, hits give high values
Summary of the method: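 Read-out: growth inhibition vs vehicle controls. Cells: mutant yeast strain deficient in DNA damage repair.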

[4] = NCI Yeast Anticancer Drug Screen. Data for the cln2 rad14 strain (AID 165);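 note: 0% = growth equal to vehicle treated cultures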; conditions: S. cerevisiae cln2 rad14 strain, at 50.0 µM, hits give high values
Summary of the method: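 Each compound was tested on cln2 rad14 yeast. Inhibition of growth was calculated against vehicle-exposed controls.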

[5] = NCI Yeast Anticancer Drug Screen. Data for the bub3 strain (AID 167); conditions: S. cerevisiae bub3 mutant strain, at 50.0 µM, hits give high values
Summary of the method: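 Screening used yeast with an engineered genetic alteration affecting cell cycle control. Compound-exposed cultures were compared with vehicle cultures, and reduced growth was taken as inhibition.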

[6] = NCI Yeast Anticancer Drug Screen. Data for the mlh1 rad18 strain (AID 175); conditions: S. cerevisiae mlh1 rad18 strain growth inhibition; at 50.0 µM; hits give high values
Summary of the method: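 Vehicle-treated cultures served as the reference for growth inhibition in a yeast strain carrying DNA damage repair alterations exposed to each compound.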

Measured: growth inhibition

Cc1c2ccnc(C#N)c2c(C)c2c1[nH]c1ccccc12
inactive: [1] -19.8% | [2] 3% | [3] -16.9% | [4] -13.3% | [5] 12.8% | [6] 7.5%

O=C(NC1c2ccccc2Oc2ccccc21)OCCCCl
inactive: [1] -11.2% | [2] -3.1% | [3] 2.15% | [4] -7.05% | [5] 7.8% | [6] -5.1%

CC1=C(C(=O)Nc2ccc(C)cc2)C(c2cccc([N+](=O)[O-])c2)C(C(=O)Nc2ccc(C)cc2)=C(C)N1
inactive: [1] 14.9% | [2] 24.3% | [3] 22.5% | [4] 13.8% | [5] 41% | [6] 4.35%

CC1(C)CCCC/C1=N\NC(N)=O
inactive: [1] -12.6% | [2] -20.4% | [3] -8% | [4] -6.15% | [5] -9.6% | [6] -14.8%

Clc1cc(Cl)c2ncccc2c1
inactive: [1] 4.05% | [2] 17.9% | [3] 3.3% | [4] -30.2% | [5] 17.8% | [6] 11.8%

CC(O)(c1ccc(Cl)cc1)c1ccc(Cl)cc1
inactive: [1] -4.05% | [2] -18.9% | [3] 1.2% | [4] -52.6% | [5] -8.75% | [6] -15.8%

CC1(C)[C@H](C(=O)O)N2C(=O)[C@@H](NC(=O)C(c3ccccc3)c3ccccc3)[C@H]2S1=O (some centres not stated)
inactive: [1] -53.5% | [2] -8.25% | [3] -10.4% | [4] 3.65% | [5] -3.9% | [6] 4.85%

Nc1nc2c(C(=O)c3ccco3)nnn2c2cccc(Cl)c12
inactive: [1] 10.7% | [2] -2.7% | [3] 11.6% | [4] 11.2% | [5] 8.95% | [6] 5.85%

O=C(Cc1ccccc1)OCC(=O)c1ccc(-c2ccccc2)cc1
inactive: [1] -1.05% | [2] 15.1% | [3] 0.9% | [4] 39.8% | [5] 19.1% | [6] -5.15%

C/C(CC(C)C)=N/Nc1ccc([N+](=O)[O-])cc1[N+](=O)[O-]
inactive: [1] 5.85% | [2] -2.05% | [3] 2.65% | [4] -42.6% | [5] 19.9% | [6] 26.8%

COc1cc2c(C)cc(=O)oc2c(OCC(O)CN2CCCC2)c1OC (configuration not stated)
inactive: [1] -0.75% | [2] 14% | [3] -5.75% | [4] 1.35% | [5] -4.35% | [6] -5.25%

CC(=O)Oc1ccc[nH]c1=O
inactive: [1] 5.25% | [2] -22.1% | [3] 0.9% | [4] 24.6% | [5] 14.3% | [6] 2.4%

CCN1C(=O)/C(=C\c2coc3ccccc3c2=O)SC1=S
inactive: [1] -2.6% | [2] -34.7% | [3] 0.2% | [4] 0.5% | [5] -23.7% | [6] -0.2%

CCOc1ccc(N2N=C(C)CCC2=O)cc1
inactive: [1] 6.2% | [2] 1.9% | [3] 5.15% | [4] -10.6% | [5] 6.15% | [6] 0.2%

CCC(C#N)C1=CCCCCC1 (configuration not stated)
inactive: [1] 31.8% | [2] 3.75% | [3] 19.4% | [4] 11.7% | [5] 4.6% | [6] 20.6%

CCOc1ccc2c(N=[N+]=[N-])cc(C)nc2c1
inactive: [1] -46.1% | [2] -11.2% | [3] -18.2% | [4] -67.8% | [5] 5.3% | [6] 5.45%

C=C1CC[C@H]2C(C)=CC[C@@H]3[C@H](OC(=O)[C@H]3CN(C)C)[C@@H]12
inactive: [1] 8.05% | [2] -4.45% | [3] 1.5% | [4] 32.7% | [5] 26.4% | [6] 16.2%

NC1=NN(c2ccccc2)C(=O)C1/C(=N\NC(=O)c1cc2ccccc2cc1O)C(=O)Nc1cccc(C(F)(F)F)c1 (configuration not stated)
inactive: [1] 47% | [2] 15.7% | [3] -33.5% | [4] 19.9% | [5] 20.5% | [6] 31.4%

NS(=O)(=O)c1ccc(NC(=S)/N=C/c2c(O)c3ccccc3oc2=O)cc1
inactive: [1] 6.2% | [2] -4.45% | [3] 16.3% | [4] -18.9% | [5] -10.4% | [6] 12.6%

CC(C)SCCO
inactive: [1] -2.55% | [2] 10.2% | [3] 7.6% | [4] -9.65% | [5] -26.6% | [6] -13.4%

NC(CSC(c1ccccc1)(c1ccccc1)c1ccc(C(=O)O)cc1)C(=O)O (configuration not stated)
inactive: [1] 54.2% | [2] -4.1% | [3] 18.5% | [4] 15.5% | [5] 2.2% | [6] 9.85%

O=C(CC(=O)n1nc(-c2ccccc2)c(N=Nc2ccccc2Cl)c1-c1ccccc1)Nc1ccc(Cl)cc1
inactive: [1] -9.5% | [2] 8.45% | [3] -3.95% | [4] 13.9% | [5] -18.7% | [6] -8.65%

COc1ccc2cc1Oc1ccc(cc1)C[C@@H]1c3cc(c(OC)cc3CCN1C)Oc1c(OC)c(OC)cc3c1[C@@H](C2)N(C)CC3
inactive: [1] 33% | [2] -20.8% | [3] 18.6% | [4] -2.7% | [5] 21.9% | [6] 31.2%

O=c1cnn(C2OC(CO)C(O)C2O)c(=S)[nH]1 (configuration not stated)
inactive: [1] -4.45% | [2] -1.45% | [3] 28.6% | [4] 1.25% | [5] 26.1% | [6] -96.5%

CCCn1c(C)nc2c(N)cc(C)cc21
inactive: [1] -5.9% | [2] -2.9% | [3] -6.05% | [4] -44.5% | [5] -1.5% | [6] -0.8%

COC(=O)CCCc1ccc2c(c1)CC1(C2)Cc2cc3c(cc2C1)CCCC3
inactive: [1] -14.5% | [2] -20.4% | [3] -11.2% | [4] -15.5% | [5] -11.9% | [6] -3.85%

Nc1ccc(S(=O)(=O)O)cc1[N+](=O)[O-]
inactive: [1] 4.4% | [2] 3.8% | [3] -3.75% | [4] 1% | [5] 5.8% | [6] 12.6%

Cc1ccc(N2CCN(c3ccc([N+](=O)[O-])cc3)CC2)cc1Cl
inactive: [1] -6.15% | [2] 7.15% | [3] 2.85% | [4] -12.4% | [5] 0.15% | [6] -28.3%

CCOC(=O)c1ccnc2ccccc12
inactive: [1] -5.05% | [2] -3.75% | [3] 1.1% | [4] -4.85% | [5] 5.65% | [6] 3.7%

O=C(Nc1ccccc1)OC1C(OC(=O)c2ccccc2)OC(COC(=O)c2ccccc2)C1OC(=O)c1ccccc1 (configuration not stated)
inactive: [1] -0.5% | [2] 0.75% | [3] 0.25% | [4] -0.85% | [5] -9.1% | [6] -10.5%

Cc1nc(SCC(=O)Nc2ccc(Cl)cc2)c2sc(=S)n(-c3ccccc3)c2n1
inactive: [1] -14.2% | [2] 4.6% | [3] -1.25% | [4] 2.35% | [5] -4.4% | [6] 5.4%

COc1cccc2c1CCC1(O)OC(=O)CC21 (configuration not stated)
inactive: [1] -17.4% | [2] 5.15% | [3] -20.5% | [4] 2.1% | [5] -6.5% | [6] -15.1%

O=C(CCCl)OC1CCCC1
inactive: [1] 1.5% | [2] -9.8% | [3] -3.6% | [4] -30.4% | [5] -5.65% | [6] 9%

Clc1ccccc1/C=N/N=C/c1ccccc1Cl
inactive: [1] 5.65% | [2] -3.95% | [3] -9.05% | [4] -21.9% | [5] 1.7% | [6] 4.9%

Nc1ccc(S(=O)(=O)OCCOc2ccccc2)cc1
inactive: [1] -2.85% | [2] 7.6% | [3] 2.6% | [4] -4.2% | [5] 18.7% | [6] -7.3%

O=C(CNC(=O)OCc1ccccc1)NCCNCCNC(=O)CNC(=O)OCc1ccccc1
inactive: [1] -26.9% | [2] 6.7% | [3] -5.65% | [4] 36.2% | [5] 8.45% | [6] -0.4%

COc1ccccc1OCC(=O)O
inactive: [1] 23.6% | [2] 0.2% | [3] -17.8% | [4] -24.9% | [5] -11.9% | [6] 23.2%

Oc1ccc2ccccc2c1C=NCCS
inactive: [1] 24.9% | [2] 6.25% | [3] 2.7% | [4] -25.6% | [5] -3.4% | [6] 3.15%

c1ccc2c(c1)nc1n2C2CCC(C2)N1 (configuration not stated)
inactive: [1] 4% | [2] 10% | [3] 18.8% | [4] 21.9% | [5] 6.15% | [6] 15.7%

CCCCCCCCCCCCCCCCCCC1=C(O)C(=O)C=C(OC)C1=O
inactive: [1] 18.2% | [2] -6.5% | [3] -3.05% | [4] -2.4% | [5] 4.4% | [6] 8.75%

CCOCCOc1nc(C)cc(C)c1C#N
inactive: [1] -30.9% | [2] -41.5% | [3] -8.05% | [4] -6.4% | [5] -29.5% | [6] -20.9%

O=[N+]([O-])c1ccc(C2ON2C2CCCCC2)cc1 (configuration not stated)
inactive: [1] -0.75% | [2] -2.55% | [3] 18.7% | [4] -22.3% | [5] -10.8% | [6] 5.3%
